Values without a mark were called inactive.
System: Vero E6 infected with SARS-CoV-2
Assay: inhibition of SARS-CoV-2 cytopathic effect; higher = more antiviral protection, active = above 15
Conditions: 48 h

Structure (SMILES)	inhibition of SARS-CoV-2 cytopathic effect (1 nM)	inhibition of SARS-CoV-2 cytopathic effect (8.33 nM)	inhibition of SARS-CoV-2 cytopathic effect (100 nM)	inhibition of SARS-CoV-2 cytopathic effect (833.33 nM)	inhibition of SARS-CoV-2 cytopathic effect (10000 nM)
FC(F)(F)C(F)(F)C(F)(F)N(C(F)(F)C(F)(F)C(F)(F)F)C(F)(F)C(F)(F)C(F)(F)F [perfluamine]	-4.49%	-1.58%	-5.22%	-3.78%	-1.62%
C[C@H](NCc1ccc(OCc2ccccc2F)cc1)C(N)=O [priralfinamide]	-0.13%	7.24%	6.27%	0.58%	-1.48%
COc1cc2c(c(OC)c1OC)-c1c(cc3c(c1OC)OCO3)CC(C)C(C)C2 (stereo not given) [schisandrin-B]	-1.41%	-0.34%	-0.03%	-1.73%	-1.42%
CS(=O)(=O)c1ccc([C@@H](O)[C@@H](CF)NC(=O)C(Cl)Cl)cc1 [florfenicol]	-5.27%	-3.73%	-3.16%	0.63%	-0.52%
Ic1cncc(OC[C@@H]2CCN2)c1	0.24%	-0.44%	0.14%	1.07%	-0.56%
Oc1ccc2ccccc2c1Cc1c(O)ccc2ccccc12	2.61%	-1.04%	2.9%	-1.96%	5.77%
CSc1nc2ccc3nc(NC(=O)C(c4ccccc4)c4ccccc4)sc3c2s1	1.77%	1.67%	1.24%	1.38%	-1.25%
CCC(CC)C(c1ccc(Nc2nc3ccccc3s2)cc1)n1cncn1 (stereo not given) [talarozole]	3.05%	0.68%	0.42%	1.31%	4.15%
O=C1NC(=O)c2c1c1c3ccccc3n3c1c1c2c2ccccc2n1C1CCC3O1	0.12%	2.27%	-1.21%	4.22%	8.57%
Nc1ccc(S(=O)(=O)Nc2ccnn2-c2ccccc2)cc1 [sulfaphenazole]	2%	2.26%	1.62%	2.18%	-0.83%
C#C[C@]1(O)CC[C@H]2[C@@H]3CCC4=CC(=O)CC[C@]4(C)[C@H]3CC[C@@]21C [ethisterone]	2.99%	3.61%	2.08%	-0.95%	2.77%
Nc1ccc([As](=O)(O)O)cc1 [arsanilic-acid]	0.07%	1.05%	-1.33%	-2.25%	-0.8%
N#C/C(=C\c1ccc(O)c(O)c1)C(=O)NCc1ccccc1	5.06%	3.47%	7.47%	0.08%	5.05%
CC(C)(C)C(=O)/C(=N/c1ccc(Cl)cc1)NNc1ccc(Cl)cc1	1.8%	-0.69%	1.03%	0.66%	-7%
NC(=O)CN1CCCC1=O [piracetam]	0.23%	-1.52%	3.28%	-1.35%	-0.57%
CC(C)[C@@H]1C(=O)N(S(C)(=O)=O)[C@@H]2CCN(C(=O)/C=C/CN3CCCCC3)[C@H]21	-0.03%	-1.45%	1.05%	-0.28%	0.66%
Nc1ncnc2c1c(-c1cccc(OCc3ccccc3)c1)cn2C1CC(CN2CCCC2)C1 (stereo in doubt)	-0.48%	0.04%	1.98%	0.14%	27.9% (active)
CC1=C(/C=C/C(C)=C/C=C/C(C)=C/C=O)C(C)(C)CCC1 [retinaldehyde]	-0.27%	1.56%	3.22%	6.75%	10.4%
CCCCc1nn(-c2ccccc2C(F)(F)F)c(=O)n1Cc1ccc(-c2ccccc2S(=O)(=O)NC(=O)c2sccc2C)cc1	0.19%	-0.03%	2.56%	-2.77%	-1.65%

Source: the supplement of paper PMC13380429
